Only a sample is shown.
aSyn 5UTR act: Activators working through SNCA 5'UTR binding (MLPCN) | alpha-synuclein 5'UTR reporter, activators screen | activity score, % (tested at 7.5 µM), hits read low | actives 7.1% (n = 300,000) | AID 1814; in the data active = activity score below about -60%
Each line names hits and unclear results; the compound was inactive in the other large screens.

Nc1ccccc1-c1nc2ccccc2[nH]c1=O	aSyn 5UTR act -141
CCN1CCN(c2cc3c(nn2)Oc2ccccc2N3C)CC1	aSyn 5UTR act -128
O=C(O)c1ccc2c3c(ncnc13)-c1ccccc1C2=O	none
Cc1ccc2nc(-c3ccsc3)c(NC3CCCC3)n2c1	aSyn 5UTR act -64
COc1cccc(CNc2ccccn2)c1O	aSyn 5UTR act -100
COC(=O)c1nn(-c2ccc3c(c2)CCN3C(C)=O)cc1O	none
O=C(Nc1ccccc1)N1CCCC2CCCCC21 (centres undefined)	aSyn 5UTR act -125
CCn1nnnc1SCC(=O)c1ccc(C)cc1	aSyn 5UTR act -66
COc1ccc(Oc2nccc(-c3ccc(F)cc3)c2C#N)cc1	aSyn 5UTR act -82.1
CCOC(=O)N=Nc1c2ccccc2c2nc3no[nH]c3nc12	none
COCCn1c(C)cc(C(=O)COC(=O)c2n[nH]c3ccccc23)c1C	none
C/C(=N\Nc1ccc(C)c(Cl)c1)c1cccnc1	aSyn 5UTR act -105
C/C(=N\Nc1ccc(C)c(Cl)c1)c1ccncc1	aSyn 5UTR act -77
COc1cccc(/C=N/Nc2ccc(Cl)nn2)c1OC	aSyn 5UTR act -155
O=C(CCS(=O)(=O)c1ccccc1)Nc1nc2cc3c(cc2s1)OCO3	aSyn 5UTR act -64.6
COCCNC(=O)c1cc(-c2cccc(OC)c2)on1	aSyn 5UTR act -85.1
COc1ccccc1C1=NOC(CN2C(=O)c3ccccc3S2(=O)=O)C1 (centres undefined)	aSyn 5UTR act -127
Cc1ccc2nc(-c3ccc(-c4ccccn4)s3)cn2c1	aSyn 5UTR act -111
CCOC(=O)c1c(CSc2ccc(CC)cc2)oc2ccc(O)c(CN(C)C)c12	none
Cc1ccccc1OCc1nc(-c2ccccc2)no1	aSyn 5UTR act -178
CC(=O)NC(c1ccc(C)cc1)c1cc(Cl)c2cccnc2c1O (centres undefined)	none
Cc1ccc2c(c1)c1nc3ccccc3nc1n2C	aSyn 5UTR act -90.2
COc1cc(C(=O)Nc2nc3ccccc3s2)ccc1OCc1c(C)noc1C	aSyn 5UTR act -110
Cc1ccc(C(=O)c2ccc(N3CCOCC3)c(F)c2)cc1	aSyn 5UTR act -109
CCOc1ccc2nc(N3CCCC(C(=O)NCCCN4CCCCC4)C3)sc2c1 (centres undefined)	aSyn 5UTR act -86.1
Cc1cc(/C=C(\C#N)C(=O)Nc2ccccc2)c(C)n1-c1cccnc1	aSyn 5UTR act -143
NC(=O)C(C(=O)/C=C/c1ccc(Cl)cc1)=C1SCCS1	aSyn 5UTR act -114
COc1ccc(C/C(=N\O)c2ccc(OC)cc2)cc1	aSyn 5UTR act -88.6
O=C(NCCc1ccccc1)c1ccc(NS(=O)(=O)c2ccc3[nH]c(=O)[nH]c3c2)cc1	aSyn 5UTR act -72
O/N=C(/CCc1ccccc1)c1ccc2c(c1)OCCO2	aSyn 5UTR act -119.8
Cc1cc(Br)ccc1NC(=O)CNC(=O)Cn1ncc(Cl)c(Cl)c1=O	none
Cc1c(C(=O)Nc2nnc(C(F)(F)F)s2)oc2ccccc12	aSyn 5UTR act -235.7
CCN(CC)c1ccc(/C=N/NC(=O)Nc2ccccc2)cc1	aSyn 5UTR act -149.6
CCOC(=O)C1CCCN(C(=O)CSCc2ccccc2)C1 (centres undefined)	aSyn 5UTR act -112
Cn1c(SCc2ccccc2Cl)nnc1-c1cnccn1	aSyn 5UTR act -92
N#C/C(=C\c1ccc(N2CCCCC2)o1)C(=O)Nc1cccc(Br)c1	aSyn 5UTR act -178
O=C(CC(=O)c1ccccc1)Nc1ccccc1	aSyn 5UTR act -110
Brc1ccc(NC2=Nc3ccccc3CC2)cc1	aSyn 5UTR act -172
CCS(=O)(=O)c1ncc(Cl)c(C(=O)Nc2ccc(S(=O)(=O)N3CCCC(C)C3)cc2)n1 (centres undefined)	none
CN1CCN(c2ccc(-c3cccc(NC(=O)COc4ccccc4)c3)nn2)CC1	aSyn 5UTR act -70
CC(=O)Nc1nc(C)c(-c2csc(Nc3ccccn3)n2)s1	aSyn 5UTR act -114
COc1cc(/C=C2/SC(=S)N(Cc3ccccc3)C2=O)ccc1O	aSyn 5UTR act -67
Cc1ccc(C)c(NC(=O)c2cc(=O)c3ccccc3o2)c1	aSyn 5UTR act -133.6
CC1CCN(S(=O)(=O)c2ccc(C(=O)Nc3ccccn3)cc2)CC1	aSyn 5UTR act -119.8
Cc1c(C(=O)N2C[C@@H](C)O[C@@H](C)C2)oc2c(F)cccc12	aSyn 5UTR act -73
C=CCN1C(=O)S/C(=C\c2ccc(N3CCOCC3)cc2C)C1=O	aSyn 5UTR act -152
Nc1[nH]n(-c2ccccc2)c(=O)c1N=Nc1ccccc1[N+](=O)[O-]	aSyn 5UTR act -133.5
O=C(Oc1ccc2ccc(O)cc2c1)c1ccccc1Cl	aSyn 5UTR act -128
CCOc1ccc(-c2cc(C(=O)O)c3ccccc3n2)cc1	aSyn 5UTR act -83
COc1ccc(NC(=O)Nc2cc3oc4ccccc4c3cc2OC)cc1	aSyn 5UTR act -152.0
Cc1ccsc1C(=O)N/N=C/c1ccc2c(c1)OCO2	aSyn 5UTR act -98.9
CCSc1nnc(-c2ccccc2N)c(=O)[nH]1	aSyn 5UTR act -67
CCOC(=O)C1CCN(c2nnc(N3CCCC3=O)s2)CC1	aSyn 5UTR act -66
Cc1ccc(NC(=O)CCc2c(C)nn(-c3ccc(N4CCCCC4)nn3)c2C)cc1	aSyn 5UTR act -107
N#Cc1c(-c2ccc(Cl)cc2)ccn2nc(C3CCCCC3)nc12	aSyn 5UTR act -164
O=C(Nc1ccc(Cl)c(Cl)c1)c1ccc(Cn2cc(Cl)cn2)cc1	aSyn 5UTR act -120.1
Cc1ccc(-n2c(-c3ccc(Br)cc3)c[n+]3c2CCc2ccc4cccnc4c2-3)cc1	none
COc1ccc2cc(/C=C/C(=O)c3ccco3)c(Cl)nc2c1	aSyn 5UTR act -78
CCCCCCOc1ccc(OCC(O)CN2C(=O)NC(C)(C)C2=O)cc1 (centres undefined)	aSyn 5UTR act -128.2
O=c1[nH]c(/C=C/c2ccc(Br)cc2)nc2ccccc12	aSyn 5UTR act -168.8
COc1ccccc1C1N=C(c2ccccc2C)NO1 (centres undefined)	aSyn 5UTR act -120.4
Cc1cc(C(=O)Nc2ccc(Cl)cc2)c(C)n1-c1ccccc1	none
N/C(=N\OC(=O)c1ccc(F)cc1)c1cccc([N+](=O)[O-])c1	aSyn 5UTR act -110
CN1N=C2c3ccccc3CCC2C1c1ccc(Cl)cc1 (centres undefined)	aSyn 5UTR act -101
O=[N+]([O-])c1cc(CN2CCN(c3cccc(C(F)(F)F)c3)CC2)c2cccnc2c1O	none
O=C(Oc1ccc2cc(Br)ccc2c1)N1CCCCCC1	aSyn 5UTR act -169
O=C(c1ccccc1)c1ccc(-c2ccc(O)cc2)cc1	aSyn 5UTR act -251.1
CCC1(C)Cc2c(sc(NC(=S)NC(=O)c3ccccc3)c2C#N)CO1 (centres undefined)	aSyn 5UTR act -146
CC(=O)Nc1ccc(OCc2nnc(-c3ccc(Cl)cc3)o2)cc1	aSyn 5UTR act -96
COC(=O)c1cccc(NC(=O)Nc2ccc(Cl)c(Cl)c2)c1	aSyn 5UTR act -134
O=C(Nc1cnc2ccccc2c1)c1ccco1	aSyn 5UTR act -95
CNC(=O)c1ccsc1NC(=O)c1ccc2c(c1)CCCC2	aSyn 5UTR act -214
CC(C)/C(=N\NC(=O)Nc1ccccc1)c1ccccc1	aSyn 5UTR act -70
Clc1ccc(/C=N/Nc2ncnc3ccccc23)cc1Cl	aSyn 5UTR act -317.7
O=C(NNC(=O)c1ccccc1O)c1cccc(Br)c1	aSyn 5UTR act -133
CN1CCN(C(=O)CCCN2C(=O)/C(=C/c3cccc(Br)c3)SC2=S)CC1	aSyn 5UTR act -218
OC1CCCN(c2c3c(nc4cc(-c5cccc(F)c5)nn24)CCCC3)C1 (centres undefined)	aSyn 5UTR act -99
Cc1ccccc1-c1nnc(SCC(=O)N2CCCC2)o1	aSyn 5UTR act -135
COc1cccc(OCc2cc(C(=O)N(C)Cc3nccn3C)no2)c1	aSyn 5UTR act -142
COc1ccccc1Nc1nc2ccccc2[nH]1	aSyn 5UTR act -120
CC(C)Oc1ccc(C(=O)Nc2nc3ccccc3[nH]2)cc1	none

Source: PubChem BioAssay (Broad Institute)
